# Reference: ChEMBL document CHEMBL4513216, “Probing the Open Global Health Chemical Diversity Library for Multistage-Active Starting Points for Next-Generation Antimalarials” (ACS Infect Dis, 2020)
# About 8,600 (12%) of roughly 69,000 compounds showed an effect of 50% or more. The sample as a whole holds a higher share of strong results than the screen did.
# System: Plasmodium berghei
# Assay: Screen against P. berghei liver stage (PbLuc), transformed with Luciferase, at 10uM
# Format: functional, HepG2
# Conditions: tested at 10 uM
row,Compound,INHIBITION [%]
1,Cc1ccn(-c2ccnc(N3CCSCC3)n2)n1,30
2,O=C(CCC1CCCC1)N1CCCC(c2ncc3c(n2)CCNC3)C1 (configuration not stated),58.1
3,CCN(Cc1ccncc1)CC1(O)CCN(C(=O)c2ccccc2C)C1 (configuration not stated),23.2
4,Cn1cc(CNC2CC3(CCN(S(C)(=O)=O)CC3)c3ccccc32)cn1 (configuration not stated),44.8
5,Cc1nc(C2CN(C)CCO2)cc(N2CCC(C(N)=O)CC2)n1 (configuration not stated),-20.2
6,Cc1ccc(CN2CCN(Cc3ccncc3)[C@@H]3CS(=O)(=O)C[C@@H]32)cc1,36.7
7,CNC(=O)C(C)S(=O)(=O)Cc1csc(-c2cccs2)n1 (configuration not stated),30.1
8,CC1(C)CNC(=O)CN(C(=O)CCc2ccccc2)C1,40.4
9,COc1ccc(CN2CCC(c3nnc(-c4scnc4C)o3)CC2)cc1,54.5
10,C[C@@H]1C[C@@H]2CCN(Cc3ccncc3)C[C@H]2O1,15.9
11,Cc1cnn(CC2CCCN2C(=O)CCc2ccc3c(c2)OCO3)c1 (configuration not stated),9.64
12,CCCN1CCN(C(=O)c2ccn(COc3ccc(F)cc3)n2)CC1,2.69
13,CN(C)[C@@H]1CN(C(=O)c2cc3cccc(F)c3[nH]2)C[C@H]1O,-0.275
14,CCN(CCO)C[C@@H]1CN(c2cccc(C(F)(F)F)n2)C[C@@H]1CO,3.13
15,O=C(NC1CC1)[C@H]1C[C@@H]2CCN(Cc3ccc4c(c3)OCO4)C[C@@H]2O1,61.1
16,Cc1ncc(C)c(N2CCCC(CO)(Cc3cccc(Cl)c3)C2)n1 (configuration not stated),86.8
17,Cc1cn([C@@H]2CC3(CCNCC3)OC[C@@]2(C)O)c(=O)[nH]c1=O,37.1
18,Cc1nn(C)cc1CN1CCc2nc(-c3cccnc3)nc(O)c2C1,38.8
19,CNCCCNC1CCN(c2ccc(-n3ccnc3)cc2)CC1,-7.2
20,CCOc1cccc(C(=O)NCCC(=O)Nc2ccncc2)c1,46.6
21,FC(F)(F)c1ccnc(N2CCCCCC2)c1,-6.52
22,COc1cc(N2C[C@H]3CN(CC(=O)N(C)C)C(=O)[C@H]3C2)ncn1,42.3
23,CC(NC(=O)NC1CC1)c1nc(-c2ccccc2)cs1 (configuration not stated),11.5
24,CCC(=O)Nc1ccc(C(C)Nc2nc3c(cnn3C)c(=O)[nH]2)cc1 (configuration not stated),28.7
25,CN(C)c1ccc(C(=O)NCCCNc2ccc(C(F)(F)F)cn2)cc1,38.95
26,CC(C)c1nn(C)c(N(C)C)c1CNCc1cccc2cccnc12,19.283

row,Compound,INHIBITION [%]
1,Cc1n[nH]c(C2CN(C(=O)c3csnn3)CCO2)n1 (configuration not stated),35.1
2,Cc1nc2c(c(C)c1CC(=O)NCc1cccs1)c(=O)[nH]n2C,-0.219
3,CCCOC(=O)N1CCCn2nc(C(=O)Nc3ccccc3)cc2C1,-34.4
4,CCN(C)C(=O)CCN(C)Cc1cnc(C)s1,50.4
5,COc1ncc(-c2cc(-c3ccn(C)c3)nc(N)c2C#N)cn1,29.4
6,Cc1nc(NCc2nncn2C2CC2)c2c(CC(C)C)csc2n1,45.4
7,CCCOc1cccc(CNC(=O)CN2CCN(C)CC2C)c1 (configuration not stated),36.9
8,CCSCCC(C)N(C)C(=O)c1cc(C)on1 (configuration not stated),-93.6
9,Cc1cc(C)nc(NC(=O)NCCCSc2nncn2C)n1,9
10,COCCCC1CCCCN1Cc1cn2cc(C)ccc2n1 (configuration not stated),-17.2
11,O=C(c1ccn(COc2ccc(F)cc2)n1)N1CCCCCC1,-24.6
12,Cn1cc(C(O)CNC(=O)c2ccc(F)cc2Cl)cn1 (configuration not stated),51.6
13,COc1cc(C(=O)N2CCCS2(=O)=O)ccc1OC(C)C,66.7
14,Cc1ccc([C@]2(O)CC[C@H]3CN(Cc4cccc(F)c4F)C[C@H]32)nc1,15.9
15,COCC(=O)N1CCC2(C1)c1ccccc1S(=O)(=O)N2CC1CC1 (configuration not stated),17.6
16,CCC1CN(C(=O)NCCOc2ccc3c(c2)OCO3)CCO1 (configuration not stated),30.2
17,O=C(C1CCOC1)N1CCC2(CC1)CN(c1ncccn1)CCO2 (configuration not stated),25.2
18,Cc1nc(C)c(C)c(NCCSCc2[nH]cnc2C)n1,-8.47
19,COCCCn1ccc(NCc2ccc(NC(C)=O)cc2)n1,19.7
20,Cc1nc(N(C)C)nc(NCCc2c[nH]cn2)c1C,-38
21,O=C(NCC1CC1)[C@@H]1CCO[C@@H]2CCN(CCc3ccccc3)C[C@H]21,47.1
22,Cc1nn(C)c(C)c1CCC(=O)N1CCCC(n2cccn2)C1 (configuration not stated),16.9
23,O=C(CN(C1=NCCCC1)c1ccccc1)c1ccccc1,-13.4
24,Cc1ccoc1CNCc1nnc2n1CC(C(F)(F)F)CC2 (configuration not stated),52.6
25,CN(Cc1ccco1)[C@@H]1CN(Cc2ccoc2)C[C@@H]2CCCO[C@@H]21,41.3
26,O[C@H]1Cc2ccccc2[C@H]1Nc1ncccc1C(F)(F)F,56.3

row,Compound,INHIBITION [%]
1,CN(C)CC(NC(=O)c1ccn(C)c(=O)c1)c1ccccc1 (configuration not stated),4.34
2,Cc1nc(-c2ncc(C(=O)NCCNc3ncccc3C)c(O)n2)cs1,50.3
3,Cn1cnnc1C1CCCN(C(=O)c2cc(C3CC3)on2)C1 (configuration not stated),5.15
4,Cc1nc2sccn2c1C(=O)N1CCc2[nH]cnc2C1,58.3
5,CC(=O)N1[C@H](Cn2cncn2)C[C@@H]2CN(Cc3cccnc3)CC[C@@H]21,35.4
6,O=C(CCc1ccccc1)N1CCCCC1Cn1cccn1 (configuration not stated),29.4
7,COCc1noc(CN2CC(Cc3ccccc3)CC2=O)n1 (configuration not stated),-23.3
8,CCNc1c(NC(=O)C2CC2)c(=O)oc2ccccc12,-21.9
9,Cc1ncc(CN2CCC(O)(c3ccccc3F)CC2)cn1,-4.675
10,CCN1CC[C@@]2(C(=O)N3CCOCC3)CCN(C(=O)CC(C)C)CC[C@@H]12,11.2
11,COCCOCC1(CNCc2cccc(OC)c2)C[C@@H](O)[C@@H](O)C1 (some centres not stated),12.4
12,CCN(C(=O)Cc1ccc(NCc2ncc[nH]2)cc1)c1ccccc1,22.2
13,Cc1cc(C)n(CC2CCCN2Cc2ncc(C(C)(C)C)o2)n1 (configuration not stated),-25.6
14,COC1CN(C(=O)COC(C)=O)CCC(=O)N(C)c2ccccc21 (configuration not stated),20.7
15,Cc1ccc(C(=O)NS(=O)(=O)c2ccccc2C)c(=O)[nH]1,24.6
16,Cc1n[nH]cc1CNCC1(c2ccc3c(c2)OCO3)CCOCC1,-21.4
17,CN(C)CC1(O)CCCN(Cc2ccccc2OCC(=O)N(C)C)C1 (configuration not stated),47.6
18,COc1ccc(NC(=O)N(C)Cc2ccsc2)cn1,17.4
19,CCc1noc(C(C)N2CCN(c3ncnc4sccc34)CC2)n1 (configuration not stated),61.7
20,c1cc(CN2CCCCC2)cc(NCc2cc[nH]n2)c1,2.22
21,O=C(O)c1sccc1Oc1ccc(NC(=O)C2CC2)cc1,22.6
22,Cc1ncsc1C(=O)N1CCN(Cc2cscn2)CC1,16
23,Cc1cccc(C(=O)N2CC(=O)N(c3ccccc3Cl)CC2C)n1 (configuration not stated),28.2
24,Cc1ccc2nc(C)c(C)c(C(=O)N[C@H]3COC[C@@H]3N3CCCC3)c2c1,59.1
25,CCc1nc(CN2CCN(C(=O)c3csnn3)CC2)cs1,10.2
26,CC(c1nc(C2CC2)no1)N1CCN(Cc2cccc(C#N)c2)CC1 (configuration not stated),60.5

row,Compound,INHIBITION [%]
1,O=C(CN1CCC(c2nnc(C(F)(F)F)o2)CC1)Nc1cccnc1,-17.8
2,CC(O)(CNC(=O)c1c(F)cccc1Cl)C1CC1 (configuration not stated),9.79
3,CNS(=O)(=O)c1ccc(CNC(=O)N(C)CC(O)COC)cc1 (configuration not stated),36.3
4,COc1ccc(CN2CCc3ncnc(OC(C)C)c3CC2)cc1,56.7
5,CNc1ncc(C(=O)N2CCCC(CO)(CCCOC)C2)cn1 (configuration not stated),31.3
6,COc1ccc(C)cc1C(=O)NC(CC(=O)O)c1cccs1 (configuration not stated),52.3
7,CCCn1ncc2c(C(=O)NC(C)Cn3cccn3)cc(C3CC3)nc21 (configuration not stated),-24.1
8,CC(C)N1CCOC(CC(=O)N2CCCN(c3ccc(F)cc3)CC2)C1 (configuration not stated),22.1
9,Cn1[nH]c(CNc2cccc(Cl)c2)nc1=O,-0.473
10,COCc1ncc(CN2CC[C@@](O)(COC)C(C)(C)C2)cn1,31
11,CCc1ncnc2c1CCN(CC(=O)N(C)C)CC2,30.3
12,Oc1cc(C2CCCN(Cc3cccs3)C2)nc(-c2ccccn2)n1 (configuration not stated),81.5
13,COc1ccc(F)c(-c2ncccc2C(=O)N2C[C@@H]3CC[C@H]2C3)c1,39
14,Cc1cc(F)ccc1N1CCC(N2C[C@@H](C)[C@@](C)(O)C2)CC1,54.4
15,Cc1ccc(-c2ncc(C(=O)N3CCC[C@H](N)C3)c(O)n2)cc1,42.2
16,Cc1cc(Cc2cccc(C(F)(F)F)c2)cc(C2CCCNC2)n1 (configuration not stated),80.5
17,O=S(=O)(C1CC1)N1CC[C@H]2OCC[C@@]2(COc2ncccc2F)C1,-58.9
18,O=C(NCc1nnc2n1CCC2)c1ccc(Br)s1,49.4
19,N#Cc1cc(S(N)(=O)=O)ccc1N1CCc2c(Cl)cccc2C1,9.52
20,O=C(Cc1csc(-c2ccccn2)n1)NCCCN1CCCCCC1=O,9.76
21,CN(Cc1ccccc1-n1cccn1)C[C@@H]1CCCN2CCCC[C@H]12,40.7
22,O=C(Cn1cc(-c2ccccc2)ncc1=O)Nc1nccs1,-13.6
23,c1cc2c(cc1Cn1cc(C3CCCNC3)nn1)CCCO2 (configuration not stated),16.7
24,CCn1nc(C)c2c1cnn2CCNS(=O)(=O)c1cccs1,60.7
